A short description of assay [1]: qHTS assay to test for compound auto fluorescence at 535 nm (green) in HEK293 cells (AID 720680). In general terms: In qHTS, concentration-response curves come from the screen itself.
Assay [2] can be described thus: qHTS assay to test for compound auto fluorescence at 460 nm (blue) in HEK293 cell free culture (AID 720681). In a few lines:
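Compounds were added to cell-free DMEM with 10% FBS and fluorescence read directly. The blue channel used 405 nm excitation and 460 nm emission, with triamterene as the reference fluorophore.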

Assay [3] in a line: qHTS assay to test for compound auto fluorescence at 535 nm (green) in HEK293 cell free culture (AID 720682). The method in brief: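 Green-channel intensity (Ex/Em 485/535 nm) was recorded from compound-treated wells containing only DMEM with 10% FBS. Fluorescein provided the equivalency standard.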
Assay [4] is described as follows: qHTS assay to test for compound auto fluorescence at 590 nm (red) in HEK293 cell free culture (AID 720683). In a few lines:
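Cell-free wells of DMEM with 10% FBS received compound, and intrinsic fluorescence was read at excitation/emission 540/590 nm. Values expressed as equivalence to Rose Bengal sodium.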

Assay [5] in a line: qHTS assay to test for compound auto fluorescence at 590 nm (red) in HepG2 cell free culture (AID 720684). In a few lines: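 Compounds are added to culture medium (MEM, 10% FBS) lacking cells, then fluorescence is read at excitation 540 nm, emission 590 nm, with Rose Bengal sodium as the equivalency standard.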
A short description of assay [6]: qHTS assay to test for compound auto fluorescence at 460 nm (blue) in HepG2 cell free culture (AID 720685). In a few lines: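 Compound (23 nL) or DMSO pinned into cell-free MEM with 10% FBS; blue fluorescence read at 405/460 nm excitation/emission, expressed as auto-fluorescence equivalency to triamterene.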
Assay [7] is described as follows: qHTS assay to test for compound auto fluorescence at 535 nm (green) in HepG2 cell free culture (AID 720686).
Assay [8] in a line: qHTS assay to test for compound auto fluorescence at 460 nm (blue) in HepG2 cells (AID 720687). In a few lines:
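HepG2 cells in MEM with 10% FBS, attached overnight at 37 C, were exposed to compound or DMSO for 1 hr at 37 C, 5% CO2. Blue fluorescence was read at 405/460 nm, with triamterene as reference fluorophore.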

For assay [9], the target named is Glucocorticoid receptor (Homo sapiens) (UniProt P04150). Nature of the assay: qHTS assay to identify small molecule agonists of the glucocorticoid receptor (GR) signaling pathway (AID 720691; active = well fitted activation curve with a large enough effect in the signal ratio in the repeat runs, not every such curve was filed as active; the % refers to the signal ratio). In a few lines:
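Fluorescence intensity from LiveBLAzer B/G FRET substrate (2 h, room temperature) reports beta-lactamase expression driven by the glucocorticoid response element in GR-bla HeLa cells after 18 h compound exposure at 37 C.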

For assay [10] the target is unchanged. Nature of the assay: qHTS assay to identify small molecule antagonists of the glucocorticoid receptor (GR) signaling pathway (AID 720692; active = well fitted inhibition curve with a large enough effect in the signal ratio in the repeat runs, not every such curve was filed as active; the % refers to the signal ratio). In a few lines: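 HeLa GR-bla cells; cmpd + dex 5 nM final, 18 h 37 C; LiveBLAzer B/G FRET substrate 2 h RT; fluorescence intensity read. Antagonist mode, qHTS.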
The nature of assay [11]: qHTS assay to identify small molecule antagonists of the glucocorticoid receptor (GR) signaling pathway - cell viability counter screen (AID 720693). Note: nearly all actives have a fitted effect of over 55% in size.
Assay [12] can be described thus: qHTS assay for identifying genotoxic compounds that show differential cytotoxicity against isogenic chicken DT40 cell lines with known DNA damage response pathways - wild type cell line (AID 743012). Note: nearly all actives have a fitted effect of over 60% in size. The method in brief:
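Wild type DT40, 300 cells/well, ~0.5 h settle at 37 C/5% CO2; compounds in DMSO added by pintool; 40 h at 37 C/5% CO2; CellTiter-Glo, 30 min RT; luminescence.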

A short description of assay [13]: qHTS assay for identifying genotoxic compounds that show differential cytotoxicity against isogenic chicken DT40 cell lines with known DNA damage response pathways - Rev3 mutant cell line (AID 743014). Note: nearly all actives have a fitted effect of over 55% in size.
The nature of assay [14]: qHTS assay for identifying genotoxic compounds that show differential cytotoxicity against isogenic chicken DT40 cell lines with known DNA damage response pathways - Rad54/Ku70 mutant cell line (AID 743015). Note: nearly all actives have a fitted effect of over 60% in size. Note: potency is the fitted concentration of half-maximal effect.
The nature of assay [15]: qHTS assay to identify small molecule antagonists of the androgen receptor (AR) signaling pathway - cell viability counter screen (AID 743033; note: nearly all actives have a fitted effect of over 45% in size).
The target in assay [16] is Androgen receptor (Homo sapiens) (UniProt P10275). Put plainly: qHTS assay to identify small molecule antagonists of the androgen receptor (AR) signaling pathway (AID 743035; active = well fitted inhibition curve with a large enough effect in the signal ratio in the repeat runs, not every such curve was filed as active; the % refers to the signal ratio). In a few lines:
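Fluorescence from a beta-lactamase FRET substrate (LiveBLAzer B/G, 2 h, room temperature) measured inhibition of R1881-stimulated signaling in GeneBLAzer AR-UAS-bla HEK293 cells exposed to compound for 16 h at 37C.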

For assay [17] the target is unchanged. Put plainly: qHTS assay to identify small molecule agonists of the androgen receptor (AR) signaling pathway (AID 743036; active = well fitted activation curve with a large enough effect in the signal ratio in the repeat runs, with a control signal flat, not every such curve was filed as active; the % refers to the signal ratio). The method in brief:
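Cell-based FRET reporter assay: HEK293 line with a UAS-beta-lactamase construct, compounds added in DMSO, 16 h exposure at 37C, then 2 h substrate step at room temperature and fluorescence intensity read.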

For assay [18] the target is unchanged. Put plainly: qHTS assay to identify small molecule agonists of the androgen receptor (AR) signaling pathway using the MDA cell line (AID 743040; note: nearly all actives have a fitted effect of over 20% in size). In a few lines: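 Human breast carcinoma MDA-kb2 reporter cells (MMTV-luc, AR/GR elements) were treated for 16 h at 37C in 0% CO2 following a 5 h settling period. Signal was quantified by ONE-Glo luminescence.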

The nature of assay [19]: qHTS assay to identify small molecule antagonists of the androgen receptor (AR) signaling pathway using the MDA cell line - cell viability counter screen (AID 743041; note: nearly all actives have a fitted effect of over 45% in size). In a few lines: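 Same-well cytotoxicity was assessed by CellTiter-Fluor in MDA-kb2 AR-luc cells after 16 h of compound treatment under R1881 agonism.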
Assay [20] has as its target Androgen receptor (Homo sapiens) (UniProt P10275). Nature of the assay: qHTS assay to identify small molecule antagonists of the androgen receptor (AR) signaling pathway using the MDA cell line (AID 743042; note: nearly all actives have a fitted effect of over 55% in size). The method in brief: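 MDA-kb2 breast carcinoma cells carrying MMTV-luciferase (AR/GR responsive) were co-treated with compounds and the agonist R1881 for 16 h at 37C. Inhibition read as ONE-Glo luminescence; CellTiter-Fluor fluorescence measured in parallel for cytotoxicity.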

Records with an inconclusive call do not appear. Where a structure was tested more than once in an assay, its records may differ in their call. Calls of active or inactive are those of the source. Unless noted, calls come from the whole dose curve; as a rule, active = well fitted curve in the direction sought with a large enough effect in the repeat runs; inconclusive = weak or mixed curves; inactive = no such curve, though single readings can be large; an effect the other way counts as inactive or inconclusive.

Chain of Glucocorticoid receptor (Homo sapiens) (P04150 whole entry, looked up): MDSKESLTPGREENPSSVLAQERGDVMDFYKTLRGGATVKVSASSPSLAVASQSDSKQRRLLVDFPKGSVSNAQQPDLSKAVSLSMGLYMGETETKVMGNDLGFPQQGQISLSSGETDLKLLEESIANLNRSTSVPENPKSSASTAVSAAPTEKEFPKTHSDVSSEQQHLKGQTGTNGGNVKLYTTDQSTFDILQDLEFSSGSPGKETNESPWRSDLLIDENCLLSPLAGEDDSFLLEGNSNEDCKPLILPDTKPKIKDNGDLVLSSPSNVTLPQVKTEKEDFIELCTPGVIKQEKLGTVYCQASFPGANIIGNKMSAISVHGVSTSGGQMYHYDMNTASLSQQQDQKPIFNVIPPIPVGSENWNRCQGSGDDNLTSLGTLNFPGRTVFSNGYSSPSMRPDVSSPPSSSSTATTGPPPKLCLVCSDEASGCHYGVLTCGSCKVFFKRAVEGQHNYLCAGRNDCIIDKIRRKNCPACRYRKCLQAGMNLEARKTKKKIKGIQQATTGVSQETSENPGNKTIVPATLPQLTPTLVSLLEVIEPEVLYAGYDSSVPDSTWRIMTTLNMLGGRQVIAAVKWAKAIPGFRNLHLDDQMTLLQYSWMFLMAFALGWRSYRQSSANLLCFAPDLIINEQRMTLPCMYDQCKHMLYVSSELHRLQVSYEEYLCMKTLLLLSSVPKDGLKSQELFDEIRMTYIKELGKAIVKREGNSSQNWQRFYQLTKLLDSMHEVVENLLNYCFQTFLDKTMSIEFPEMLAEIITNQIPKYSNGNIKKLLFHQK
Chain of Androgen receptor (Homo sapiens) (P10275 whole entry, looked up): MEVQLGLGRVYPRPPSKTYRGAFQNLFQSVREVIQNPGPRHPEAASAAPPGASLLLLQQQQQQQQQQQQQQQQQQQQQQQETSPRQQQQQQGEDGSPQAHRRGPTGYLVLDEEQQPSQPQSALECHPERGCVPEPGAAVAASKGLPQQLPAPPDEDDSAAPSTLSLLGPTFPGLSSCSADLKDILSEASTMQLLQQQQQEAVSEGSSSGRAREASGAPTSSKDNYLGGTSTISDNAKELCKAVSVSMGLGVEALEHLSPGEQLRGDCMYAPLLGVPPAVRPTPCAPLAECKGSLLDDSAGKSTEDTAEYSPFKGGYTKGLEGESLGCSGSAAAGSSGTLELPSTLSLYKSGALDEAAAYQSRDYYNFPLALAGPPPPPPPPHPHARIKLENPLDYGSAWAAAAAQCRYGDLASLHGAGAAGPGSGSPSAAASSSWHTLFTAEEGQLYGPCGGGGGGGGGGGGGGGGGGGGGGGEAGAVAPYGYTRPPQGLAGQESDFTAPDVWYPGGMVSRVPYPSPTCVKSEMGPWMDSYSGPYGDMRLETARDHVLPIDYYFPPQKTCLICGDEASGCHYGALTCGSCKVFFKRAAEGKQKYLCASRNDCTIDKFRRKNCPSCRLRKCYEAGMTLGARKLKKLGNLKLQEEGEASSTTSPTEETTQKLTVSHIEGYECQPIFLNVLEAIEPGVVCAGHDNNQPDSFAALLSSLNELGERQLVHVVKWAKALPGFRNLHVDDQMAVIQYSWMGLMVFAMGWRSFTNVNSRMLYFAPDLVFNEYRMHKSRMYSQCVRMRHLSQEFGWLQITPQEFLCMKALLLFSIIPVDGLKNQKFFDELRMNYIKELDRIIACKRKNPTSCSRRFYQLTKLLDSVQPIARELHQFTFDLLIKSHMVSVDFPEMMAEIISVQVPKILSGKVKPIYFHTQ

As to `O=C(OCC(COC(=O)c1cccnc1)(COC(=O)c1cccnc1)COC(=O)c1cccnc1)c1cccnc1`, the call in [1], in [2], in assay [3], in assay [4], in assay [5] and in [6] was inactive. Moreover, the outcome in assay [7], in [8], in assay [10], in assay [11], in [17] and in assay [18] was inactive. The Potency entry in [9], in assay [12], in [13], in [14], in [15] and in assay [16] was “inactive” each time. Further, the Potency entry in assay [19] and in assay [20] was “inactive” in each case.

With `COC(=O)CCc1ccc(OCC(O)CNC(C)C)cc1` (configuration not stated), the outcome in [1], in assay [2], in [3], in assay [4], in assay [5] and in [6] was inactive. Further, the result in assay [7], in assay [8] and in [10] was inactive. Further, the Potency result in assay [9], in [15] and in assay [19] was “inactive” throughout.

`O=C1c2ccccc2C(=O)N1CCl`: the call in assay [1], in assay [2], in [3], in assay [4], in [5] and in assay [6] was inactive. Besides, the compound was called inactive in assay [7], in assay [8], in assay [10], in [11], in [17] and in [18]. Besides, the Potency result in [9], in [12], in assay [15], in [16], in assay [19] and in assay [20] was “inactive” in each case.

Turning to `CC(C)N(c1ccccc1)C(C)C`, the compound was called inactive in assay [1], in assay [2], in assay [3], in [4], in assay [5] and in [6]. For the same compound, the outcome in assay [7], in [8], in assay [10] and in assay [11] was inactive. Also, the Potency result in [9], in assay [12], in assay [13], in [14] and in assay [15] was “inactive” each time.

In the case of `Cc1cc(NC(=O)C2=C(O)c3ccccc3S(=O)(=O)N2C)no1`, the compound was called inactive in [1], in assay [2], in assay [3], in [4], in [5] and in assay [6]. Besides, the call in assay [7], in [8], in assay [10] and in [11] was inactive. For the same compound, the Potency entry in assay [9], in assay [12], in assay [13], in [14], in assay [15] and in assay [19] was “inactive” in each case.

Turning to `O=C(OCc1ccccc1)C(=O)OCc1ccccc1`, the call in [1], in [2], in assay [3], in [4], in assay [5] and in assay [6] was inactive. Besides, the compound was classed as inactive in assay [7], in [8], in [10], in assay [11], in [17] and in [18]. Moreover, the Potency result in assay [9], in assay [12], in assay [13], in assay [14], in [15] and in assay [16] was “inactive” in each case. In addition, the Potency result in assay [19] and in assay [20] was “inactive” throughout.

Regarding `O=P(O)(O)OP(=O)(O)O`, the call in assay [1], in assay [2], in [3], in assay [4], in assay [5] and in [6] was inactive. The call in assay [7], in assay [8], in assay [10] and in [11] was inactive. Further, the Potency entry in assay [9], in assay [12], in assay [13], in [15] and in [19] was “inactive” each time. Moreover, the Potency in assay [14] is 11.9 µM (active) and inactive.
